{
  "source": "ChEMBL document CHEMBL1201862",
  "about": "“PubChem BioAssay data set” (2004)",
  "note": "About 2,100 (0.53%) of roughly 400,000 compounds were called active. Another 14% or so got no clear call; they are omitted. No rule for the calls is given here. The entries come from a sample that favours actives as a whole.",
  "data": [
    {"target": "Ataxin-2 (Homo sapiens) (UniProt Q99700)", "sequence (Q99700 whole entry)": "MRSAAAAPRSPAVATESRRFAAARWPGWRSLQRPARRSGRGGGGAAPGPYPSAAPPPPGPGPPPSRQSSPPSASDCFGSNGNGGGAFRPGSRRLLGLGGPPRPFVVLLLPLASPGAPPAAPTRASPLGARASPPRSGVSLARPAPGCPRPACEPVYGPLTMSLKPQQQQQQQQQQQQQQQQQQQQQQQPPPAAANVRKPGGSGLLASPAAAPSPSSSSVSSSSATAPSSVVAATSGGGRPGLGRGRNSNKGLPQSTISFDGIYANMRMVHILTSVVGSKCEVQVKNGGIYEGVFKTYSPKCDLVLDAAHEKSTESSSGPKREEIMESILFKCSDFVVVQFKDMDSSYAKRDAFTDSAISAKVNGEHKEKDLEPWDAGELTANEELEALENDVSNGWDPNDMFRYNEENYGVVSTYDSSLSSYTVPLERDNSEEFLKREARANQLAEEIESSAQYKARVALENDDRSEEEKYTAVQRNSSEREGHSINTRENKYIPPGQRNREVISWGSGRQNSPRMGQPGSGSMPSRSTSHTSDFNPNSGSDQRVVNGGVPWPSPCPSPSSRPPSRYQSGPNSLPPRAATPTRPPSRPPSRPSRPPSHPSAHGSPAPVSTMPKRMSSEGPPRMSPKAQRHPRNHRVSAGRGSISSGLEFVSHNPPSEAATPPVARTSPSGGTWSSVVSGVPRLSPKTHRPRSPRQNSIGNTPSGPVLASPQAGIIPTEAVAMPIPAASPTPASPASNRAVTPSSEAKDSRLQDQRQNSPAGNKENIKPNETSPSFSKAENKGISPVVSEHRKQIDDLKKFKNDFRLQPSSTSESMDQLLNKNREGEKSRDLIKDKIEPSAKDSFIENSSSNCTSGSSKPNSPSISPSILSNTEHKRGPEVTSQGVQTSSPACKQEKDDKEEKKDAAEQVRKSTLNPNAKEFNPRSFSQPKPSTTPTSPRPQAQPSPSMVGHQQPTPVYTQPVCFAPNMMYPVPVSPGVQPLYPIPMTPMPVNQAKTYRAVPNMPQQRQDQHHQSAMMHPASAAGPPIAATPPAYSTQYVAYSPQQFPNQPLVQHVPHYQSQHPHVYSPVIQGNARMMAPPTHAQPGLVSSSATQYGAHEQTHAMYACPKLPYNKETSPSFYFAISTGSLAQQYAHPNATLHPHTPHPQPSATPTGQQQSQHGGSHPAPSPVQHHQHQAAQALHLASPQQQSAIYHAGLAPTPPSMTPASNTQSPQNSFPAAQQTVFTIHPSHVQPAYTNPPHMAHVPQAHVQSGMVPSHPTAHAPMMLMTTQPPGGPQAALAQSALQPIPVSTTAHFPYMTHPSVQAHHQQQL", "experiment": "qHTS for Inhibitors of ATXN expression.", "type": "functional", "values": [
      {"smiles": "CCN=C(S)N1CCN(S(=O)(=O)c2ccc(C)c(C)c2)CC1", "Potency": "inactive"},
      {"smiles": "Cc1nc(-c2ccc(S(=O)(=O)Oc3ccc(Cl)cc3Cl)s2)cs1", "Potency": "inactive"},
      {"smiles": "Clc1cccc(CNc2ccn3nc(-c4ccc(OCCN5CCOCC5)cc4)cc3n2)c1", "Potency": "28.2 µM (active)"},
      {"smiles": "Cc1ccc(-n2nc3c(=O)n(C(C)C(=O)NCCc4cccs4)nc(C)c3c2C)cc1", "note": "(configuration not stated)", "Potency": "inactive"},
      {"smiles": "CCCCn1nnnc1C(c1cc2ccccc2o1)N(CCN(C)C)Cc1ccccc1", "note": "(configuration not stated)", "Potency": "28.2 µM (active)"},
      {"smiles": "O[C@H]1CN(CC2CCCCC2)[C@@H](c2ccc(Cl)cc2)C[C@@H]1n1cc(C2CC2)nn1", "Potency": "20 µM (active)"},
      {"smiles": "Cc1cc(C)cc(NC(=O)Nc2ccccc2N2CCCCC2)c1", "Potency": "inactive"},
      {"smiles": "CCNc1nc2nc3ccc(C)cn3c(=O)c2cc1C(=O)NCC1CCCO1", "note": "(configuration not stated)", "Potency": "inactive"},
      {"smiles": "Cc1ccc(NC(=O)c2sc3nc(C)cc(C)c3c2N)cc1", "Potency": "inactive"},
      {"smiles": "O=C(C1CCCO1)N(c1ccc(F)cc1)C1C=CS(=O)(=O)C1", "note": "(configuration not stated)", "Potency": "inactive"},
      {"smiles": "CC(C)c1c(C(=O)N/N=C/c2ccco2)nnn1-c1nonc1N", "Potency": "inactive"},
      {"smiles": "Cc1ccc(NC(=O)CNc2ccccc2CN(C)C2CCCCC2)cc1", "Potency": "inactive"},
      {"smiles": "CCOC(=O)C1=C(C)c2ccccc2N(C(=O)OC)C1(C)C(=O)OCC", "note": "(configuration not stated)", "Potency": "35.5 µM (active)"},
      {"smiles": "CCOC(=O)c1c(-c2ccc(C)o2)csc1NC(=S)NC(=O)N(C)C", "Potency": "39.8 µM (active)"},
      {"smiles": "CCOCCCn1/c(=N/C(=O)c2cccnc2)c(C(=O)OCC)cc2c(=O)n3ccccc3nc21", "Potency": "inactive"},
      {"smiles": "O=C(CCc1ccc(O)cc1)N/N=C/c1coc2ccccc2c1=O", "Potency": "inactive"},
      {"smiles": "O=C(CSc1ccc(F)cc1)Nc1ccccc1Br", "Potency": "inactive"},
      {"smiles": "O=c1c(-c2nc3ccccc3s2)cccn1Cc1ccc(Cl)c(Cl)c1", "Potency": "inactive"},
      {"smiles": "S=C(NNC(=S)NC1CC2C=CC1C2)NC1CC2C=CC1C2", "note": "(configuration not stated)", "Potency": "inactive"},
      {"smiles": "CCCS(=O)(=O)c1c(S(=O)(=O)CCC)c2cc(-c3ccncc3)ccn2c1C(=O)OC", "Potency": "inactive"},
      {"smiles": "O=C(COC(=O)/C=C/c1ccc(Br)o1)NC1CCCCC1", "Potency": "inactive"},
      {"smiles": "CCOc1ccccc1NC(=O)Nc1ccc2nc(N3CCN(C)CC3)cc(C)c2c1", "Potency": "31.6 µM (active)"},
      {"smiles": "O=C1CCC[C@@H]2C[C@@]3(C[C@@H]4CCN1[C@H]24)Nc1cc(Cl)c(Cl)cc1N=C3NCc1ccccc1", "Potency": "35.5 µM (active)"},
      {"smiles": "CCc1nnc(NC(=O)c2sc3nc4c(cc3c2N)CCCCC4)s1", "Potency": "inactive"},
      {"smiles": "Cc1[nH]c2ccccc2c1C(c1ccccc1)c1cccs1", "note": "(configuration not stated)", "Potency": "39.8 µM (active)"},
      {"smiles": "N#Cc1nccc2ccc(OCc3ccc(Br)cc3)cc12", "Potency": "inactive"},
      {"smiles": "COc1cccc(-c2c(C#N)c(O)nc3c2-c2ccc(OC)cc2CC3)c1", "Potency": "inactive"}
    ]}
  ]
}
